Measurements: ChEMBL document CHEMBL1157539, “Thousands of chemical starting points for antimalarial lead identification” (Nature, 2010)

Tested on: HepG2
Assay: GSK_TCMDC: Percent inhibition of human HepG2 cell line. Test compounds present at 10uM.
Format: functional

Question: For `c1ccc(-c2nc(Nc3nc4ccccc4[nH]3)[nH]c2-c2ccccc2)cc1`, which Inhibition is on record?
Answer: 14%

Question: `Cc1c(-c2cccc(Br)c2)[nH]c2nc(N)nc(N)c12` was tested. Which Inhibition did it give?
Answer: 8%

Question: Which Inhibition does the source give for `Cl.c1ccc2c(C3CCN(CCCCOc4ccc5c(c4)CCN(CC4CC4)CC5)CC3)c[nH]c2c1` here?
Answer: 74%

Question: Which Inhibition does the source give for `CCC(C)NS(=O)(=O)c1ccc2nc(Nc3ccc(C)c(Cl)c3)n(C3CCCCC3)c2c1` (stereo not given) here?
Answer: 0%

Question: With `O=C(NC1CCCCN(Cc2ccccc2O)C1)c1cccc(Cl)c1.O=C(O)C(F)(F)F` (stereo not given) as the compound, how does the Inhibition read?
Answer: 15%

Question: Which Inhibition does the source give for `NCc1ccc(-c2cccc(CNC3CCN(Cc4ccccc4)CC3)c2)cc1.O=C(O)C(F)(F)F` here?
Answer: 24%

Question: With `Cc1cccc(CNc2nccc3[nH]c4ccccc4c23)c1.O=C(O)C(F)(F)F` as the compound, how does the Inhibition read?
Answer: 14%

Question: How did the Inhibition turn out when `N#Cc1ccc(CNCCCCCCCNCc2ccc(-c3ccccc3)cc2)cc1` was run?
Answer: 19%

Question: For `CCOC(=O)c1ccc(NC(=O)N[C@H]2CCN(CCCCCNC(=O)/C=C/c3ccc(Cl)c(Cl)c3)C2)cc1`, which Inhibition is on record?
Answer: 21%

Question: For `Cc1c(C(=O)C2CC2CN2CCC(N3CCCC3)CC2)sc2ccccc12` (stereo not given), which Inhibition is on record?
Answer: 16%

Question: `CCC(C(=O)Nc1cc(=O)[nH]c2nc(-c3ccco3)nn12)c1ccccc1` (stereo not given) was tested. Which Inhibition did it give?
Answer: 2%

Question: For `CN1CC=C(c2csc3ccc(NC(=O)Nc4ccc(-c5ccncc5)c5ccccc45)cc23)CC1`, which Inhibition is on record?
Answer: 20%

Question: How did the Inhibition turn out when `CCOC(=O)CCc1cc(F)c(F)c(OC[C@H](O)CNC(C)(C)C(O)c2ccc3ccccc3c2)c1.Cl` (stereo not given in full) was run?
Answer: 12%

Question: `CC(C)CNC(=S)N1CCCN(c2nc3ccc(Cl)cc3s2)CC1` was tested. Which Inhibition did it give?
Answer: 28%

Question: Which Inhibition does the source give for `C=CCC(C)n1ncc2c3c(N)nc(N)nc3ccc21` (stereo not given) here?
Answer: 66%

Question: For `Cc1cc(N(C)CCN(C)C)nc(Nc2ccc(Cl)cc2)n1`, which Inhibition is on record?
Answer: 0%

Question: Which Inhibition does the source give for `COc1c(C2CCN(CCN3CCC(CNC(=O)c4ccc(-c5ccc(C#N)cc5)cc4)CC3)CC2)ccc2c1CCCC2` here?
Answer: 96%

Question: For `CS(=O)(=O)N(c1ccc(F)cc1)c1cc(C(=O)N[C@@H](Cc2ccccc2)[C@H](O)CNCc2cccc(C(F)(F)F)c2)cc(N2CCCC2=O)c1.O=CO`, which Inhibition is on record?
Answer: 0%

Question: For `COc1ccc(CCc2ccc(-c3c(C)[nH]c(C)c(Cl)c3=O)cc2)cc1`, which Inhibition is on record?
Answer: 0%

Question: How did the Inhibition turn out when `COc1ccc2nccc([C@@H](O)CN3CCC(NCc4ccc5c(c4)NC(=O)C(C)(C)O5)CC3)c2c1.O=C(O)C(=O)O` was run?
Answer: 6%

Question: How did the Inhibition turn out when `CCOC(=O)c1ccc(OCCCCCCOc2ccc(Br)cc2)cc1` was run?
Answer: 12%

Question: `O=C(Nc1ccccc1)c1ccc(N2CCC(COc3cccc(C(F)(F)F)c3)CC2)nc1` was tested. Which Inhibition did it give?
Answer: 11%

Question: `COc1c(Br)cc(Br)cc1-c1ccc(CN2C3CCCC2CCC3)[nH]1.Cl` was tested. Which Inhibition did it give?
Answer: 42%

Question: Which Inhibition does the source give for `Cc1ccc(N2CCN(C(=O)c3cccc(-c4cncc5nc(-c6ccco6)n(C)c45)c3)CC2)nc1` here?
Answer: 0%

Question: For `COc1c(C2CCN(CCCCNC(=O)c3cc(-c4ccc(Cl)cc4)oc3C)CC2)ccc2c1CCCC2`, which Inhibition is on record?
Answer: 93%

Question: `CN(C)CCNC(=O)c1ccc(-c2cnc3ccc(NCc4ccc(Cl)c(Cl)c4)nn23)cc1` was tested. Which Inhibition did it give?
Answer: 60%

Question: For `COc1ccc(-c2nc(NC(=O)Cc3ccc(OC)c(OC)c3)sc2C)cc1`, which Inhibition is on record?
Answer: 33%

Question: `CCCOc1ccccc1-c1nc2[nH]c3c(c2c(=O)[nH]1)CCN(C)C3` was tested. Which Inhibition did it give?
Answer: 8%

Question: How did the Inhibition turn out when `O=C(NC1CC1)c1cnc(N2CCCC(c3ccccc3)C2)c(Cl)c1.O=C(O)C(F)(F)F` (stereo not given) was run?
Answer: 6%

Question: For `CC(C)N(Cc1cnc2nc(N)nc(N)c2n1)c1ccc(Cl)c(Cl)c1`, which Inhibition is on record?
Answer: 63%

Question: For `CC(CCCCC(=O)Nc1ccc(CC(C)NCCc2cccc(Cl)c2)cc1)NCCc1cccc(Cl)c1` (stereo not given), which Inhibition is on record?
Answer: 28%

Question: How did the Inhibition turn out when `CCCC(C)n1ccc2c3c(N)nc(N)nc3ccc21` (stereo not given) was run?
Answer: 70%

Question: Which Inhibition does the source give for `CN(C)C(=O)CCCn1c(CNCCCNc2cc(=O)c3ccccc3[nH]2)cc2c(Cl)cc(Cl)cc21.Cl` here?
Answer: 1%

Question: How did the Inhibition turn out when `O=C(NCc1ccccc1)OC1CNCCC1c1ccc(C(O)Cc2ccccc2)cc1.O=C(O)C(F)(F)F` (stereo not given) was run?
Answer: 8%

Question: `COc1cccc2c(NN=Cc3cccc(Cl)c3)cc(C)nc12` was tested. Which Inhibition did it give?
Answer: 3%

Question: For `O=C(Nc1ccc2c(c1)CCC2)c1cccc(CN2CCCN(Cc3cccc(O)c3)CC2)c1.O=C(O)C(F)(F)F`, which Inhibition is on record?
Answer: 10%

Question: `COc1ccc(Cl)cc1N1CCN(CCCNC(=O)c2ccc(-c3nc4cc(Cl)c(Cl)cc4[nH]3)c(C)c2)CC1` was tested. Which Inhibition did it give?
Answer: 4%

Question: With `COc1ccc(S(=O)(=O)N2CCOCC2)cc1NC(=O)c1cc2ccccc2o1` as the compound, how does the Inhibition read?
Answer: 8%

Question: How did the Inhibition turn out when `Cc1cc(NC2CCN(Cc3ccccc3)CC2)nc(NCCCCc2ccccc2)n1` was run?
Answer: 65%

Question: `Cc1cccc(NC(=O)NCc2ccccc2)n1` was tested. Which Inhibition did it give?
Answer: 14%
